Reference: PubChem BioAssay (NCATS)
Values joined by “and” are separate entries in the source; they are usually repeats but may differ in a detail not shown here. Identical values can stand only once. Results filed as inconclusive are left out. Active and inactive are the calls of the source. Unless noted, calls follow the shape of the dose curve; as a rule, active = well fitted curve in the direction sought with a large enough effect; inconclusive = small, poorly fitted or top-dose-only effect, or another doubt; inactive = no such curve, though single readings can be large; an effect the other way counts as inactive or inconclusive.

Legend:
[1] = Cell Viability - LYMP2-001 (AID 921);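 also: series mostly up to about 92 µM; 0% = DMSO only and full inhibition = tetraoctylammonium bromide control wells; nearly all actives have a fitted effect of over 70% in size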
Summary of the method: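 A lymphoblastoid cell line of human origin was treated with library compounds across a concentration series for 24 hours, and viable cell number was estimated from ATP-driven luciferase light output. Hill modeling gave AC50.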

[2] = MultiTox-Fluor Cytotoxicity Assay - LYMP1-001 - Live Cells (AID 947);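 also: 0% = DMSO only and full inhibition = tetraoctylammonium bromide control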
[3] = MultiTox-Fluor Cytotoxicity Assay - LYMP1-002 - Live Cells (AID 955); also: % is scaled to controls: 0 for no effect and ±100 for the full control effect
Summary of the method: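 After 16 h compound exposure at 37 C, live LYMP1-002 lymphoblastoid cells (2500/well) were quantified by cleavage of cell-permeant GF-AFC substrate, read at 405/510 nm after 60 min. Concentration-response fitted with Hill equation for AC50.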

[4] = MultiTox-Fluor Cytotoxicity Assay - LYMP1-003 - Dead Cells (AID 961);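 also: 0% = DMSO and 100% = tetraoctylammonium bromide; nearly all actives have a fitted effect of over 70% in size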
Summary of the method: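 LYMP1-003 human lymphoblastoid cells (2500/well) exposed to compound 16 h at 37 C in complete medium; dead-cell protease read with bis-AAF-R110 fluorescence (Ex/Em 485/520) after 60 min at room temperature. Normalized to DMSO and 15 uM tetraoctylammonium bromide; AC50 from Hill fit.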

[5] = MultiTox-Fluor Cytotoxicity Assay - LYMP1-003 - Live Cells (AID 962);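 also: 0% = DMSO only and full loss = 92 µM tetraoctylammonium bromide; cytotoxic hits lower the live-cell protease signal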
Summary of the method: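 Live-cell protease activity (GF-AFC substrate, 405/510 nm, 60 min at room temperature) after 16 h, 37 C compound exposure of human lymphoblastoid LYMP1-003 cells; concentration-response fitted to the Hill equation for AC50.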

[6] = Cell Viability - LYMP2-003 (AID 965);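 also: cells exposed to compounds for 24 h before reading; 0% = DMSO only and full effect = 92 µM tetraoctylammonium bromide; nearly all actives have a fitted effect of over 50% in size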
Summary of the method: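 qHTS, human lymphoblastoid line, 2500 cells/well, complete medium. 24 h drug, 37 C. ATP-based luminescent readout; Hill-fit AC50.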

[7] = Cell Viability - LYMP2-004 (AID 966);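 also: plate controls were DMSO only for no effect and tetraoctylammonium bromide control for full effect; nearly all actives have a fitted effect of over 65% in size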
Summary of the method: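 AC50 values come from Hill modelling of concentration-dependent loss of intracellular ATP, measured by CellTiter-Glo luminescence. Human LYMP2-004 lymphoblastoid cells (2500/well) were exposed to compound for 24 h at 37 C.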

[8] = Cell Viability - LYMP2-009 (AID 968);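 also: series mostly up to about 92 µM; 0% = DMSO alone and the full-kill end = tetraoctylammonium bromide at 92 µM; nearly all actives have a fitted effect of over 55% in size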
[9] = Cell Viability - LYMP2-011 (AID 969);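 also: 0% = DMSO only and full inhibition = 92 µM tetraoctylammonium bromide; nearly all actives have a fitted effect of over 60% in size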
Summary of the method: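 Cytotoxicity qHTS with ATP content as read-out: lymphoblastoid cells (2500/well) exposed to compound for 24 h at 37 C, then luciferase luminescence measured. Concentration-response data fitted with the standard Hill equation to give AC50.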

[10] = Cell Viability - LYMP2-013 (AID 970);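 also: series mostly up to about 92 µM; 0% = DMSO only and full inhibition = tetraoctylammonium bromide control; nearly all actives have a fitted effect of over 55% in size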
Summary of the method: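 qHTS cytotoxicity: ATP-dependent luminescence (CellTiter-Glo, 30 min room temperature) read after 24 h compound exposure at 37 C of 2500 LYMP2-013 lymphoblastoid cells per well. Concentration-response fitted with Hill equation to give AC50.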

[11] = Cell Viability - LYMP2-017 (AID 972); also: series mostly up to about 92 µM; % is scaled to controls: 0 for no effect and ±100 for the full control effect; nearly all actives have a fitted effect of over 55% in size
Summary of the method: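 CellTiter-Glo luminescence (cellular ATP, 30 min RT) measured cytotoxicity after 24 hr compound treatment at 37 C. Cells were a human lymphoblastoid line, LYMP2-017, plated at 2500/well and incubated 5 hr first; concentration-response fitted with Hill equation for AC50.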

[12] = Cell Viability - LYMP2-019 (AID 973);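 also: 0% = DMSO alone and full effect = 92 µM tetraoctylammonium bromide; nearly all actives have a fitted effect of over 55% in size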
Summary of the method: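 AC50 values come from Hill-equation fits of luminescent intracellular ATP (CellTiter-Glo, 30 min, room temperature) following 24 h compound exposure at 37 C. Cells: LYMP2-019 lymphoblastoid line, 2500 per well, in complete culture medium.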

[13] = Cell Viability - LYMP2-021 (AID 974)
Summary of the method: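 AC50 values come from Hill-equation fits to CellTiter-Glo luminescence (ATP content), read after 24 hour compound exposure at 37 C of 2500 LYMP2-021 lymphoblastoid cells/well; tetraoctylammonium bromide as positive control.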

[14] = Cell Viability - LYMP2-006 (AID 978); also: series mostly up to about 92 µM; % is scaled to controls: 0 for no effect and ±100 for the full control effect; nearly all actives have a fitted effect of over 60% in size
Summary of the method: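 In this cytotoxicity screen, the human lymphoblastoid line grew in complete medium with test compounds for 24 hr at 37 C. Cellular ATP served as the viability signal.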

[15] = Cell Viability - LYMP2-007 (AID 979);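 also: cells exposed to compound for 24 h before reading; 0% = DMSO only and the negative end = 92 µM tetraoctylammonium bromide; nearly all actives have a fitted effect of over 60% in size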
Summary of the method: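 AC50 values come from Hill-equation fits of luminescent intracellular ATP (CellTiter-Glo, 30 min, room temperature) following 24 h compound exposure at 37 C. Cells: LYMP2-007 lymphoblastoid line, 2500 per well, in complete culture medium.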

[16] = Cell Viability - LYMP2-008 (AID 980); also: % is scaled to controls: 0 for no effect and ±100 for the full control effect; nearly all actives have a fitted effect of over 60% in size
Summary of the method: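 Cytotoxicity determined from ATP-dependent luciferase luminescence (CellTiter-Glo) following 24 h compound exposure of human lymphoblastoid LYMP2-008 cells at 37 C. Concentration-response data fitted to the Hill equation to give AC50.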

[17] = Cell Viability - LYMP2-012 (AID 982)
[18] = qHTS assay for cell viability of HEK293 cells (AID 743288); settings: ATP luminescence (CellTiter-Glo), 18 h; max response: stronger effect = lower value; also: % is scaled to controls: 0 for no effect and ±100 for the full control effect; nearly all actives have a fitted effect of over 50% in size
Summary of the method: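 HEK293, 18 h, 37 C, ATP luminescence. Cells at 2,000/well were allowed at least 5 h to settle before dosing; CellTiter-Glo developed 30 min at RT.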

[19] = qHTS assay for cell viability of the p53RE-bla HCT-116 cell line (AID 743292)
Summary of the method: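 Compound-exposed HCT-116 (p53RE-bla) cells, 4,000 per well, were kept 16 h at 37 C following a 5 h preincubation. Cell number was estimated from total ATP by CellTiter-Glo luminescence read after 30 min at room temperature.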

[20] = qHTS assay for small molecule activators of the human pregnane X receptor (PXR) signaling pathway (AID 720659; call rule not given here; also: 0% is about no effect)

Cc1ccccc1O
inactive: outcome [1] | outcome [2] | outcome [3] | Potency [4] | outcome [5] | outcome [6] | outcome [7] | outcome [8] | outcome [9] | outcome [10] | outcome [11] | outcome [12] | outcome [13] | outcome [14] | outcome [15] | outcome [16] | outcome [17] | max response [18] -5.04% and -4.42% | outcome [19] | outcome [20]
